For 16 targets, log2 fold change results are on record in the supplement of paper PMC10849652.

Of roughly 8,800 targets only a part is listed; those with a hit were picked by preference. About 0.5% of all pairs of compound and target were hits.

UniProt Q04771, sequence (Q04771 whole entry, looked up): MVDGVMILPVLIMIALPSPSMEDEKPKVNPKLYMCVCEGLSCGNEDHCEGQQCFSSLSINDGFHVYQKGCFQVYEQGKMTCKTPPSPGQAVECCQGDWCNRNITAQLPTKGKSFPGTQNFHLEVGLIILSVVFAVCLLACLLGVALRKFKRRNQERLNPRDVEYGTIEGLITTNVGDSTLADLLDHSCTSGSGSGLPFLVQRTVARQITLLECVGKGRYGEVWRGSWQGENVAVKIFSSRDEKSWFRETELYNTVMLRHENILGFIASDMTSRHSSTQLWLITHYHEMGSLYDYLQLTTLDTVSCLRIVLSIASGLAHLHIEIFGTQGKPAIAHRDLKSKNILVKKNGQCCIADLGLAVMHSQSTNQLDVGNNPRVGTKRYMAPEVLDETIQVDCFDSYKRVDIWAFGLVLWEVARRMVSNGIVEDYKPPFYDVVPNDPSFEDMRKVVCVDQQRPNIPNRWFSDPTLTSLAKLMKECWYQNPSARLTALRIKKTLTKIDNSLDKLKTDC
UniProt Q9BQI0, sequence (Q9BQI0 whole entry, looked up): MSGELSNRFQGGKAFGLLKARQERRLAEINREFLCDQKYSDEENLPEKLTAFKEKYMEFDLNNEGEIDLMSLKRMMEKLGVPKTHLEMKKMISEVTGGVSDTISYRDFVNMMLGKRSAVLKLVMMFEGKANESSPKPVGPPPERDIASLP
UniProt Q8N302, sequence (Q8N302 whole entry, looked up): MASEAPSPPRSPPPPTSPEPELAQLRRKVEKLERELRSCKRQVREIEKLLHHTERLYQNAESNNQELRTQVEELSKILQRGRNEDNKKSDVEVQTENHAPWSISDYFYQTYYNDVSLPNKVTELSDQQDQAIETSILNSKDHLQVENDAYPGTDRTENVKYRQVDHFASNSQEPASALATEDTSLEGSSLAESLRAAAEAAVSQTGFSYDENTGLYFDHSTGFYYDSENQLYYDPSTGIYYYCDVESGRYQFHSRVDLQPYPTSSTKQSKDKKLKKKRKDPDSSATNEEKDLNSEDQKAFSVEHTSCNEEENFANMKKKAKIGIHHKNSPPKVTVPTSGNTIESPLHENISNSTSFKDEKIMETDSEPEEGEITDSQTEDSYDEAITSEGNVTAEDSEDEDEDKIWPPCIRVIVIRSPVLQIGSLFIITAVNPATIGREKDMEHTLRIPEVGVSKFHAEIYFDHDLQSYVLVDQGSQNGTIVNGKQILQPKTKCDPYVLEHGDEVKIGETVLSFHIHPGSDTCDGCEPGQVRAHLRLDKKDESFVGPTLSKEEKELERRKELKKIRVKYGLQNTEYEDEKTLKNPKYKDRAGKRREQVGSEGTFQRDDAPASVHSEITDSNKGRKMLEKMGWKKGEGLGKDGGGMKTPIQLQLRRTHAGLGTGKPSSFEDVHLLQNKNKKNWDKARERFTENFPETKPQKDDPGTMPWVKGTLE
UniProt O00116, sequence (O00116 whole entry, looked up): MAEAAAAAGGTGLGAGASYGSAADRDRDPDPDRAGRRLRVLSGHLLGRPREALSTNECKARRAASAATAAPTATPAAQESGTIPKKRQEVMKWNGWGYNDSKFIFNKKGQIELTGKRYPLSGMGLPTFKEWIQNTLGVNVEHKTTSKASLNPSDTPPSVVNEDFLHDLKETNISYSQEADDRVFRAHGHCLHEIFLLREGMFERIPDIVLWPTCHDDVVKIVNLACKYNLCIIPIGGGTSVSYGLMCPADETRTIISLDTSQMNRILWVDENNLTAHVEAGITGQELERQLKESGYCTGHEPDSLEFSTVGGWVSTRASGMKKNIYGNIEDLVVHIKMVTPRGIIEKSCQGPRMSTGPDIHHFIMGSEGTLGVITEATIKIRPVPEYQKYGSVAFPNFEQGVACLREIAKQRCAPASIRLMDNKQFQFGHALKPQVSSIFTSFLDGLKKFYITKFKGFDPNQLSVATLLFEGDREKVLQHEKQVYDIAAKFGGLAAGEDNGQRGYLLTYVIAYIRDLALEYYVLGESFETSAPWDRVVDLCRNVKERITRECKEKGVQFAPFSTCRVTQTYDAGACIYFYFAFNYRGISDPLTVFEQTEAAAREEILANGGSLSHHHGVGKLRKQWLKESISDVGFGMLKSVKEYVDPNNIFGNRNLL
UniProt Q9BXX3, sequence (Q9BXX3 whole entry, looked up): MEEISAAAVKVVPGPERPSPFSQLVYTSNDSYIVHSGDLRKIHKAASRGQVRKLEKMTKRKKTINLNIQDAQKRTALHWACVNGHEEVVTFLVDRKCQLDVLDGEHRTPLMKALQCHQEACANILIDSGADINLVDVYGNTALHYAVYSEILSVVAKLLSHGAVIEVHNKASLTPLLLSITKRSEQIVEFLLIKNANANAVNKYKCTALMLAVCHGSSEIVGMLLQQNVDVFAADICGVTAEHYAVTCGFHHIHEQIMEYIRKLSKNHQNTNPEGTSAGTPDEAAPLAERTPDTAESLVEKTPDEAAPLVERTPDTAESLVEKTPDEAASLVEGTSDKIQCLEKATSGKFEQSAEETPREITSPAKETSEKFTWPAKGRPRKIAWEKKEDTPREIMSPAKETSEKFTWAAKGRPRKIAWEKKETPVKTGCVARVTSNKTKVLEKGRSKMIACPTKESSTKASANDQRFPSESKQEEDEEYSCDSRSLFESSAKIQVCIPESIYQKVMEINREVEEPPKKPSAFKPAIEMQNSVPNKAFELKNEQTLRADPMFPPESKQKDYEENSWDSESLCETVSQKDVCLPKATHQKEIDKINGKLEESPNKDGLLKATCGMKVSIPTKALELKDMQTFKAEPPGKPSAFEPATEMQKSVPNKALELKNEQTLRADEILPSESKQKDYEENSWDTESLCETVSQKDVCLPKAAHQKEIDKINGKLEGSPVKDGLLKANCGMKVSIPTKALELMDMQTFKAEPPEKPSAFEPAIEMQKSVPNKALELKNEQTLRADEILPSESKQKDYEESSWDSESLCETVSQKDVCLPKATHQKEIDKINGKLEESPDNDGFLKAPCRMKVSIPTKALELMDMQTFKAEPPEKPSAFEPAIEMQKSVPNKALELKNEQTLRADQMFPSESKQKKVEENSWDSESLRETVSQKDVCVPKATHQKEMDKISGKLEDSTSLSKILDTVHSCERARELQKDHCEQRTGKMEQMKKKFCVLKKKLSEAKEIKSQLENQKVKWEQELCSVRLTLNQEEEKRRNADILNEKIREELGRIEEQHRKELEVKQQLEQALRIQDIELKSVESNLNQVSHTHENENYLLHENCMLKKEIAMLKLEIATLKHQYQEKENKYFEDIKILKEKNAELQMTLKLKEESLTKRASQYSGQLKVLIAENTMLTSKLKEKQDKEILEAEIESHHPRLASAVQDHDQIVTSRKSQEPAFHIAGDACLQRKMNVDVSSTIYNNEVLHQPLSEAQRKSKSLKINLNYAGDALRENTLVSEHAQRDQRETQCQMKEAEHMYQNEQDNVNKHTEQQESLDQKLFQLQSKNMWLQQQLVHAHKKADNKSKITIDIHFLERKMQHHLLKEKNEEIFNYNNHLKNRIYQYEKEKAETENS
UniProt Q8N8A2, sequence (Q8N8A2 whole entry, looked up): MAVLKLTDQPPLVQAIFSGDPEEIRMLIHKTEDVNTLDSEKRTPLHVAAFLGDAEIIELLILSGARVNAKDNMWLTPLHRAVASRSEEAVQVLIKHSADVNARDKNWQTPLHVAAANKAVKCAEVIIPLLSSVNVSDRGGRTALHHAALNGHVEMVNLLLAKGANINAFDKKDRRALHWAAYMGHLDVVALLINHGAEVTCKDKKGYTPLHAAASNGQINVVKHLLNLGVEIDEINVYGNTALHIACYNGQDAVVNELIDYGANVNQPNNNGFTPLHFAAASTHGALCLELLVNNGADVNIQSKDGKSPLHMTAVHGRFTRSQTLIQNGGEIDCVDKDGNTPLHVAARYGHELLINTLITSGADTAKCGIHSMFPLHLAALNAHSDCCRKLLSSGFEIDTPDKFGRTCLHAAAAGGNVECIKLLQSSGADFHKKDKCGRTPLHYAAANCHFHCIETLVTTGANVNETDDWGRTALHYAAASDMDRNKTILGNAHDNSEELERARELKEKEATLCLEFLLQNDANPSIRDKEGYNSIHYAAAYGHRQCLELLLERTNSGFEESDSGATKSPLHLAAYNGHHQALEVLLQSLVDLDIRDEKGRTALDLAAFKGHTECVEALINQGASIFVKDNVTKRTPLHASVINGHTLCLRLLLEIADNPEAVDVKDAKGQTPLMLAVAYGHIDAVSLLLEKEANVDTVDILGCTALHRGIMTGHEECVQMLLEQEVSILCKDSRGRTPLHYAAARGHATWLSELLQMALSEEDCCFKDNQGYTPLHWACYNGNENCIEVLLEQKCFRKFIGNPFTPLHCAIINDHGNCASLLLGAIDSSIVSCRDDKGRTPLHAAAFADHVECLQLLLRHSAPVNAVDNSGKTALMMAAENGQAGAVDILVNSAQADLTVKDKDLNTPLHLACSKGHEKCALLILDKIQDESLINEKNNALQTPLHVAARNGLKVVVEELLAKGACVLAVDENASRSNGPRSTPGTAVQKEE
UniProt Q9Y303, sequence (Q9Y303 whole entry, looked up): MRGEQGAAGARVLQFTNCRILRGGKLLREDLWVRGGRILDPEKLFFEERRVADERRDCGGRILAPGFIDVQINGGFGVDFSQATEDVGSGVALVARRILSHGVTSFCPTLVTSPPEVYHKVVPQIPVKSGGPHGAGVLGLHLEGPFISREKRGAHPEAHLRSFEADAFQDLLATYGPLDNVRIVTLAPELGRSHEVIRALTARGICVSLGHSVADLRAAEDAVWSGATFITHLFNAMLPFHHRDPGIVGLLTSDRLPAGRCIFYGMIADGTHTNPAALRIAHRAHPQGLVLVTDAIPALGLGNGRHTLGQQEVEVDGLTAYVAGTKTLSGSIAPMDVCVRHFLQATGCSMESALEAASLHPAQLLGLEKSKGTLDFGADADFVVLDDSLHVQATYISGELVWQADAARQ
UniProt P14621, sequence (P14621 whole entry, looked up): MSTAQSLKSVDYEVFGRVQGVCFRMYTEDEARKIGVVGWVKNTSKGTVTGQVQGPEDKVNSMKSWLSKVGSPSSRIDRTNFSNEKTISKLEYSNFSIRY
UniProt Q9P1F3, sequence (Q9P1F3 whole entry, looked up): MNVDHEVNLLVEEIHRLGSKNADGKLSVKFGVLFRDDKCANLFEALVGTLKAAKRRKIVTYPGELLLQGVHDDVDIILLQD

Compound in one experiment: C1=CC=C(C=C1)[C@H](COC2=CC3=C(C=C2)NC(=O)N3)NC(=O)C4=CC=CN(C4=O)CC5=CC(=C(C=C5)F)F
As to the kind of experiment: log2 fold change, soluble protein after heating vs DMSO (PISA); higher = thermal stabilisation; K562 lysate, 10 uM; active = over 0.2 and 3.5 SD of the protein, either way, in both replicates (recomputed). The procedure, abridged: (§1)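 Log-two fold change in thermal stability relative to solvent controls is reported from duplicates. For each sample, crude K562 extract from dounce-homogenised pellets in PBS pH 7.4 with 1 mM MgCl2, at 1 mg/mL protein, was treated with 10 μM compound for 30 min. Aliquots heated for 3 min across 48°C-58°C were pooled, brought to 0.5% NP-40 at 4°C and cleared at 21,000xg for 90 min. The supernatant was quantified by TMTpro 16plex LC-MS/MS with channel sums equalised.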
Consider AGTPBP1 (UniProt Q9UPW5), for which the log2 fold change was 0.131 (inactive).
The same measure, in the same setting: under ACLY isoform 2 (UniProt P53396) stands 0.099 (inactive).
In the case of ARL8A (UniProt Q96BM9), the log2 fold change is 0.038 (inactive).
The same measure, in the same setting: as for ARFGAP1 (UniProt Q8N6T3), the figure is 0.037 (inactive); as for ANP32E isoform 3 (UniProt Q9BTT0), 0.003 (inactive); as for ANKRD30A (UniProt Q9BXX3), -0.04 (inactive).
On the same count and under the same terms, as for ACVR1 (UniProt Q04771), the figure is -0.052 (inactive); as for ACYP2 (UniProt P14621), -0.061 (inactive); as for AIF1L (UniProt Q9BQI0), 0.072 (inactive).
Same read-out and setting: under ANKRD44 isoform 2 (UniProt Q8N8A2) stands -0.032 (inactive).
Turning to ABRACL (UniProt Q9P1F3), the log2 fold change is 0.052 (inactive).
With AP5B1 (UniProt Q2VPB7), the log2 fold change is 0.079 (inactive).
For the target ANXA2 (UniProt H0YL33), the log2 fold change is 0.079 (inactive).
Still for that read-out and setting: under AGGF1 (UniProt Q8N302) stands 0.042 (inactive); under AMDHD2 isoform 3 (UniProt Q9Y303), 0.049 (inactive).
Still for that read-out and setting: as for AGPS (UniProt O00116), the figure is -0.103 (inactive).

Compound in another experiment: CC1=C(SC2=C1C(=N[C@H](C3=NN=C(N32)C)CC(=O)N)C4=CC=C(C=C4)Cl)C
Described as above. The procedure, abridged: as §1
With AGTPBP1 (UniProt Q9UPW5), the log2 fold change was -0.13 (inactive).
Same read-out and setting: as for ACLY isoform 2 (UniProt P53396), the figure is -0.01 (inactive).
The same measure, in the same setting: under ARL8A (UniProt Q96BM9) stands -0.02 (inactive); under ARFGAP1 (UniProt Q8N6T3), -0.091 (inactive).
Same read-out and setting: as for ANP32E isoform 3 (UniProt Q9BTT0), the figure is 0.09 (inactive); as for ANKRD30A (UniProt Q9BXX3), -0.051 (inactive).
As for ACVR1 (UniProt Q04771), the log2 fold change is -0.055 (inactive).
Same read-out and setting: under ACYP2 (UniProt P14621) stands -0.032 (inactive); under AIF1L (UniProt Q9BQI0), -0.031 (inactive); under ANKRD44 isoform 2 (UniProt Q8N8A2), -0.045 (inactive).
Same read-out and setting: as for ABRACL (UniProt Q9P1F3), the figure is -0.221 (inactive); as for AP5B1 (UniProt Q2VPB7), -0.023 (inactive).
ANXA2 (UniProt H0YL33): the log2 fold change was -0.079 (inactive).
Still for that read-out and setting: under AGGF1 (UniProt Q8N302) stands 0.049 (inactive).
The same measure, in the same setting: as for AMDHD2 isoform 3 (UniProt Q9Y303), the figure is 0.016 (inactive); as for AGPS (UniProt O00116), 0.016 (inactive).
